The source made the active and inactive calls. Unless noted, how the calls were made is not given here.
Assays:
[1] = tested on: Wnt5a (protein binding on small-molecule microarray); test: small molecules binding Wnt5a protein – biophysical, small-molecule microarray, 635/667 nm fluorescence, primary screen (AID 1142); conditions: 635 nm fluorescence, higher = more signal;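 further: fluorescence read at 667 nm with signal to noise per printed feature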
[2] = ATP-based viability of Huh7 replicon cells – cell-based, CellTiter-Glo luminescence, basal, 48 h, cytotoxicity control for HCV replication inhibitor project, primary screen (AID 1143); conditions: higher = more signal, called active from +8 up or from −8 down;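 further: Huh7 hepatoma cells carrying a hepatitis C replication reporter with no stimulus; test concentration not given here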
[3] = Pseudomonas biofilm growth suppression – PAO1 strain, BacTiter-Glo luminescence, LB-PBS, primary screen (AID 1144); conditions: P. aeruginosa PAO1 biofilm, 12 h, higher = more signal
[4] = basal CRE-LacZ reporter activity in PC12 – cell-based, unstimulated, primary screen (AID 1145); conditions: no forskolin, luminescence, 4.5 h, higher = more signal, called active from +8 up or from −8 down
[5] = forskolin-driven CRE-LacZ activity in PC12 – cell-based, CRE-LacZ reporter, forskolin-stimulated, primary screen (AID 1146); conditions: luminescence, 4.5 h, higher = more signal, called active from +8 up or from −8 down;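 further: PC12 cells with 6xCRE LacZ reporter stimulated by forskolin 10 µM; beta-galactosidase reporter signal reflecting CREB driven transcription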
[6] = target: Streptavidin (Streptomyces avidinii) (UniProt P22629); test: compounds binding control protein streptavidin – biophysical, small-molecule microarray, 635/667 nm fluorescence, artefact control for SMM compound annotation, primary screen (AID 1147); conditions: higher = more signal;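 further: signal reflects streptavidin binding to arrayed compounds as a control protein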
[7] = probe aInhba binding on compound microarray – biochemical, small-molecule microarray, 635/667 nm fluorescence, primary screen (AID 1148); conditions: higher = more signal;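 further: score merges 667nm spot fluorescence with signal-to-noise for antibody binding to printed compounds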
Torsin-1A (Homo sapiens) [8] = target: Torsin-1A (Homo sapiens) (UniProt O14656); test: TOR1A wild-type binding on microarray – cell lysate, small-molecule microarray, lysate, 635/667 nm, primary screen (AID 1149); conditions: COS7 hTOR1A-WT lysate, 635 nm fluorescence, higher = more signal
Torsin-1A (Homo sapiens) [9] = target: Torsin-1A (Homo sapiens) (UniProt O14656); test: torsin A mutant lysate binding on microarrays – cell lysate, small-molecule microarray, COS7 lysate, 635/667 nm fluorescence, primary screen (AID 1150); conditions: COS7 hTOR1A mutant lysate, 635 nm fluorescence, higher = more signal;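 further: score pools 667 nm emission and signal to noise measuring lysate protein binding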
[10] = tested on: Sonic hedgehog protein (Shh); test: Sonic hedgehog microarray binding compounds – biochemical, small-molecule microarray, 635/667 nm fluorescence, primary screen (AID 1151); conditions: 635 nm fluorescence, higher = more signal;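 further: Shh protein binding to compounds spotted on small-molecule microarray slides; score combines spot fluorescence intensity with signal-to-noise across triplicate slides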
[11] = optical density shifts of acrAB sulA E. coli – strain DRC41, OD650, 48 h, E. coli filamentation inducer project, primary screen (AID 1152); conditions: higher = more signal, called active from +8 up or from −8 down;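 further: E. coli MC1000 strain DRC41 lacking acrAB efflux pump and sulA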
[12] = probe aLefty1 binding on compound microarray – biochemical, small-molecule microarray, 635/667 nm fluorescence, primary screen (AID 1153); conditions: higher = more signal;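 further: score merges spot fluorescence with signal-to-noise ratio from the scanned slide images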
[13] = plasmodial surface anion channel blockers, osmotic lysis – cell-based, P. falciparum Indochina, OD700, 1 h, primary screen (AID 1154); conditions: P. falciparum Indochina infected RBC osmotic lysis, higher = more signal, called active from +8 up or from −8 down
[14] = plasmodial surface anion channel blockers, osmotic lysis – cell-based, P. falciparum Indochina, OD700, 2 h, primary screen (AID 1155);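 further: lysis reports solute entry through the parasite surface anion channel PSAC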; conditions: P. falciparum Indochina infected erythrocytes, higher = more signal, called active from +8 up or from −8 down
[15] = changes in parasitized red cell lysis, either direction – P. falciparum Indochina, OD700, 3 h, PSAC antagonist project, primary screen (AID 1156); conditions: P. falciparum-infected erythrocytes, osmotic lysis, higher = more signal, called active from +8 up or from −8 down
[16] = plasmodial surface anion channel blockers, osmotic lysis – cell-based, P. falciparum Indochina, OD700, 18 h, primary screen (AID 1157); conditions: P. falciparum Indochina infected erythrocytes, osmotic lysis OD700, 18 h; higher = more signal, called active from +8 up or from −8 down
[17] = S6 kinase pathway phospho-S6 level changes – cell-based, A549, cytoblot, luminescence, serum-stimulated, primary screen (AID 1158); conditions: 5 h, higher = more signal;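 further: serum-stimulated A549 lung adenocarcinoma cells; signal is phosphorylated S6 detected by cytoblot immunostaining with HRP secondary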
[18] = target: NADPH oxidase 2 (Homo sapiens) (UniProt P04839); test: compounds shifting NOX2 Amplex Red fluorescence – cell-based, HEK293-NOX2, PMA-stimulated, NOX inhibitor project, primary screen (AID 1159); conditions: 45 min, higher = more signal, called active from +8 up or from −8 down; further: test concentration not given here
[19] = target: NADPH oxidase 4 (Homo sapiens) (UniProt Q9NPH5); test: compounds shifting NOX4 Amplex Red fluorescence – cell-based, HEK293-NOX4, tetracycline-induced, NOX inhibitor project, primary screen (AID 1160); conditions: HEK293-NOX4, Amplex Red H2O2 fluorescence, 45 min; higher = more signal, called active from +8 up or from −8 down
[20] = target: NADPH oxidase 5 (Homo sapiens) (UniProt Q96PH1); test: compounds shifting NOX5 Amplex Red fluorescence – cell-based, HEK293-NOX5, NOX inhibitor project, primary screen (AID 1161); conditions: HEK293-NOX5, ionomycin, 45 min, higher = more signal
Chain of NADPH oxidase 5 (Homo sapiens) (Q96PH1 whole entry, looked up): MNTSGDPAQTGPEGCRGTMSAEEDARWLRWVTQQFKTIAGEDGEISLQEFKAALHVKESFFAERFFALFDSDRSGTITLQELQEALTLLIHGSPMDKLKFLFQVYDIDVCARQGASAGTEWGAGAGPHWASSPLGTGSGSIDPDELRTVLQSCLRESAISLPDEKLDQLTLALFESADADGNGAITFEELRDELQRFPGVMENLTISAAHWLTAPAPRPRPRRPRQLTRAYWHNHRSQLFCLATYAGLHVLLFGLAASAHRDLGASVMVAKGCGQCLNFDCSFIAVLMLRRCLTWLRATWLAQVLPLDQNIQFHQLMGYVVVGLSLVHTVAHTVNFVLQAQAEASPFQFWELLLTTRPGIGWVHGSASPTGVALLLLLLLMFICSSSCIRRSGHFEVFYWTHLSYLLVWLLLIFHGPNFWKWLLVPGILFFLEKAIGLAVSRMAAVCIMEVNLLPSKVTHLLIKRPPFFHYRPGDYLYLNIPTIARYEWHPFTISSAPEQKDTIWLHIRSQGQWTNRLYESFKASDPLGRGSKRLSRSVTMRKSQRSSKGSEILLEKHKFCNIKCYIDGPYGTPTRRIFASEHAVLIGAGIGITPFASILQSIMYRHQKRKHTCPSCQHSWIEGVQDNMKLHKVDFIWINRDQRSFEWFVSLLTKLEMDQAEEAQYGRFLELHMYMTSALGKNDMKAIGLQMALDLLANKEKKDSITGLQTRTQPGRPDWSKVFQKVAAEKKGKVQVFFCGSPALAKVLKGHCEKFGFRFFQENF

Chain of Streptavidin (Streptomyces avidinii) (P22629 whole entry, looked up): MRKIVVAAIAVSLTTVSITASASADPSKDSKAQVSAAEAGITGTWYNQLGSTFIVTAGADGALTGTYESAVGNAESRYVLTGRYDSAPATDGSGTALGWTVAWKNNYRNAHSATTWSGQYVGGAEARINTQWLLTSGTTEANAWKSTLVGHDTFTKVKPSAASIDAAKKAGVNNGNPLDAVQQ
Chain of NADPH oxidase 2 (Homo sapiens) (P04839 whole entry, looked up): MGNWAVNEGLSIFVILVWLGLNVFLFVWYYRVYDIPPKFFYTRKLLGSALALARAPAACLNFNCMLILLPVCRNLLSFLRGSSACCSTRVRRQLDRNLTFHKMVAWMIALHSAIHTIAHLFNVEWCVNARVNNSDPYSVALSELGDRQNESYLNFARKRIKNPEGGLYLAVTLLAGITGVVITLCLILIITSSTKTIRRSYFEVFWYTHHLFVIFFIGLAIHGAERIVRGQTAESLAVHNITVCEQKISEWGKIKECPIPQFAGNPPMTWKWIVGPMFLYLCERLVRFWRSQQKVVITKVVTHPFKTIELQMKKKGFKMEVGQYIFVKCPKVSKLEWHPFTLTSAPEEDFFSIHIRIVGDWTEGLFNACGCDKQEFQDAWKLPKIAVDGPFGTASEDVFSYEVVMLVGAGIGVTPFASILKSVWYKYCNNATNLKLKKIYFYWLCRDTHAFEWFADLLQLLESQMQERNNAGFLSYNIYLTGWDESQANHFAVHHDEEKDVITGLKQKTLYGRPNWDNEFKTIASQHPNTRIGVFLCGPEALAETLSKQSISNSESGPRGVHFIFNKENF
Chain of Torsin-1A (Homo sapiens) (O14656 whole entry, looked up): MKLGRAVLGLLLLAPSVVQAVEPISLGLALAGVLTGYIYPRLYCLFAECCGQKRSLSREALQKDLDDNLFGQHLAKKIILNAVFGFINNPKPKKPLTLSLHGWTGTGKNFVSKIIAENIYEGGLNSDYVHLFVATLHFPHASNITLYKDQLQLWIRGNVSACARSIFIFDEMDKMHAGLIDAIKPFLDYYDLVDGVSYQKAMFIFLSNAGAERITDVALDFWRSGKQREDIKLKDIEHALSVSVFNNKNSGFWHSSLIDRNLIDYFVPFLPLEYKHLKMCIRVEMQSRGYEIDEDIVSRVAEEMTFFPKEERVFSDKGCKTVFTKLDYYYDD
Chain of NADPH oxidase 4 (Homo sapiens) (Q9NPH5 whole entry, looked up): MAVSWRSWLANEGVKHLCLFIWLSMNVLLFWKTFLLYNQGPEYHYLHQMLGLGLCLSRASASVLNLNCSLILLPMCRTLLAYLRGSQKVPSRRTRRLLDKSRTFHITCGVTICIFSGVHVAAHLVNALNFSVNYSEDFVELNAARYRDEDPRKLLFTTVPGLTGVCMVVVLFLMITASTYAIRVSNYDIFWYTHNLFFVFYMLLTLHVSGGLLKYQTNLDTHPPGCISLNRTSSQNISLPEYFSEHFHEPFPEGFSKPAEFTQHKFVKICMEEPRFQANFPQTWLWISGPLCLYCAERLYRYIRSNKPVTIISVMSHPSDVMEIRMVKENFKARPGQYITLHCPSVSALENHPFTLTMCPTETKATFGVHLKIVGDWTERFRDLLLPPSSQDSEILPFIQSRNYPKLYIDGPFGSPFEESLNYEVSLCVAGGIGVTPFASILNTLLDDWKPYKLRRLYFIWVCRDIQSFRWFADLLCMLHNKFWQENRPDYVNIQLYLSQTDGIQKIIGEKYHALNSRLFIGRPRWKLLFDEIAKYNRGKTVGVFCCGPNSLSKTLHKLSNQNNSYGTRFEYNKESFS

| Structure (SMILES) | composite z-score [1] | z-score [2] | z-score [3] | z-score [4] | z-score [5] | composite z-score [6] | composite z-score [7] | composite z-score (Torsin-1A (Homo sapiens) [8]) | composite z-score (Torsin-1A (Homo sapiens) [9]) | composite z-score [10] | z-score [11] | composite z-score [12] | z-score [13] | z-score [14] | z-score [15] | z-score [16] | z-score [17] | z-score [18] | z-score [19] | z-score [20] |
| --- | --- | --- | --- | --- | --- | --- | --- | --- | --- | --- | --- | --- | --- | --- | --- | --- | --- | --- | --- | --- |
| CN(C)CCCCNC(=O)[C@@H]1C[C@@H]2C(=O)N[C@@H](CCCCN)C(=O)N2[C@@H]1c1cccc(OCCO)c1 | -0.157 | 0.0925 (inactive) | -0.703 (inactive) | -0.805 (inactive) | -0.325 (inactive) | -0.521 | 0.245 | -1.37 | -2.02 | 0.985 | -0.389 (inactive) | 0.837 | 2.51 (inactive) | 0.337 (inactive) | -1.21 (inactive) | -0.0182 (inactive) | -0.446 | 1.36 (inactive) | 1.05 (inactive) | 1.43 |
| C=C(CCCC)C(=O)CC[C@H](OC(C)=O)c1ccc(CO)o1 | 0.0631 | -3.11 (inactive) | -0.312 (inactive) | 0.508 (inactive) | -0.79 (inactive) | -0.264 | -0.0427 | -0.423 | 0.794 | 1.99 | 0.33 (inactive) | 0.929 | 2.26 (inactive) | -0.43 (inactive) | 0.25 (inactive) | -1.8 (inactive) | 0.612 | 0.184 (inactive) | 0.209 (inactive) | -1.32 |
| C=C[C@H](OC)[C@@H](OC(=O)Nc1ccc(SC)cc1)c1ccc(OCCO)cc1 | 0.712 | -1.24 (inactive) | -1.2 (inactive) | 1.55 (inactive) | -0.648 (inactive) | -0.414 | -0.123 | 0.212 | 0.792 | 0.255 | -0.356 (inactive) | -0.101 | 26 (active) | 15.7 (active) | 2.51 (inactive) | 1.82 (inactive) | 0.306 | 0.228 (inactive) | 0.103 (inactive) | 0.99 |
| C=CCC(OC(C)=O)[C@@H]1[C@@H](N(Cc2ccc(-c3ccccc3)cc2)C(=O)c2ccc(C)cc2)c2cc(OCCCO)ccc2N1C(=O)c1ccc2ccccc2n1 (stereo not given in full) | -0.162 | -1.16 (inactive) | -1.41 (inactive) | 5.54 (inactive) | -0.523 (inactive) | 0.105 | 0.173 | -0.211 | 0.115 | 0.794 | 2.95 (inactive) | 0.175 | 0.225 (inactive) | -0.883 (inactive) | -1.19 (inactive) | -1.06 (inactive) | 1.56 | -0.0121 (inactive) | 0.729 (inactive) | 1.92 |
| O=C1OCC=C[C@H]2OC34C=CCN(Cc5ccccc5)C(=O)[C@H]3N(CCCO)C(=O)[C@@H]4[C@@H]12 (stereo not given in full) | -0.312 | -2.33 (inactive) | -1.04 (inactive) | -0.899 (inactive) | -0.59 (inactive) | -0.707 | 0.222 | -0.667 | -0.239 | 1.44 | 2.57 (inactive) | 1.27 | 0.599 (inactive) | -1 (inactive) | 1.01 (inactive) | -1.05 (inactive) | 0.833 | -0.548 (inactive) | -1.29 (inactive) | -1.17 |
| O=c1cccc(-c2ccc3ccccc3c2)o1 | -0.0955 | -2.3 (inactive) | 0.787 (inactive) | 0.425 (inactive) | 0.0815 (inactive) | 0.351 | -0.025 | -0.0735 | -0.0223 | 0.27 | 0.62 (inactive) | -0.0035 | 25.4 (active) | 10 (active) | -1.71 (inactive) | 1.1 (inactive) | -0.38 | -0.415 (inactive) | -4.41 (inactive) | -1.19 |
| CO[C@H]1O[C@H](CO)[C@@H](OC(=O)Nc2ccc(C(F)(F)F)cc2)[C@H](OC(=O)Nc2ccccc2)[C@@H]1OC(=O)Nc1ccccc1 | 0.534 | -3.7 (inactive) | 0.724 (inactive) | 0.904 (inactive) | -1.01 (inactive) | 1.08 | -0.0538 | 0.146 | -0.0359 | 0.934 | -0.744 (inactive) | -0.407 | 7.34 (inactive) | 1.01 (inactive) | -0.886 (inactive) | 0.863 (inactive) | -0.143 | 0.179 (inactive) | -0.513 (inactive) | -0.468 |
| C=CCOC(=O)[C@@H]1[C@H]2C(=O)O[C@H](c3ccccc3)[C@H](c3ccccc3)N2[C@H](c2ccc(OCCOC(=O)[C@H]3C[C@H]4C(=O)N[C@@H](CC(C)C)C(=O)N4[C@H]3c3cccc(OCCO)c3)cc2)[C@@]12C(=O)Nc1ccc(I)cc12 | 0.289 | -2.48 (inactive) | -0.174 (inactive) | 0.419 (inactive) | -0.0639 (inactive) | 0.332 | 0.247 | 1 | 1.15 | 2.06 | -0.0888 (inactive) | 0.185 | 2.85 (inactive) | -0.154 (inactive) | 0.789 (inactive) | -1.24 (inactive) | 0.456 | 1.07 (inactive) | 1.02 (inactive) | 0.73 |
